Assay results taken from PubChem BioAssay AID1159580 (chemical genetic matrix, 2015).
“And” between values parts separate entries of the source, which are not always exact repeats. Equal values may be shown once. Out of some 5,500 compounds screened, about 2,000 (36%) were called active. Not shown: some 18% with an inconclusive outcome. No stated cut-off is given here; in the data, active means normalized growth mostly below about 0.91 (no sharp cut-off); inconclusive means no clear call, values can overlap the other calls; inactive means mostly above about 0.92. This is one part of the list.

Assay: chemical genetic growth profiling, strain panel (AID 1159580);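 further: tested at 20 µM; growth read once vehicle control cultures reached saturation at 30 °C; 1 = growth at the plate median or of vehicle wells; lower values mean less growth of the strain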
Details: S. cerevisiae deletion strains, growth OD

Measured: normalized growth

CC[C@H](CCC(C)[C@H]1CCC2C3CCC4C[C@@H](O)CC[C@]4(C)C3CC[C@@]21C)C(C)C (stereo partly drawn)
inactive: locus YAL013W, strain DEP1, active compounds read low 1.01 | locus YAL021C, strain ccr4, active compounds read low 0.968 | locus YAL026C, strain drs2, active compounds read low 0.955 | locus YAL030W, strain snc1, active compounds read low 0.985 | locus YBL061C, strain skt5, active compounds read low 0.988 | locus YBR009C, strain hhf1, active compounds read low 0.983 | locus YBR021W, strain FUR4, active compounds read low 0.993 | locus YBR023C, strain chs3, active compounds read low 0.988 | locus YBR171W, strain sec66, active compounds read low 0.976 | locus YBR229C, strain ROT2, active compounds read low 0.999 | locus YBR231C, strain swc5, active compounds read low 1.01 | locus YBR279W, strain paf1, active compounds read low 0.983 | locus YCL011C, strain gbp2, active compounds read low 0.986 | locus YCL016C, strain dcc1, active compounds read low 0.992 | locus YCL029C, strain bik1, active compounds read low 1.03 | locus YCL061C, strain MRC1, active compounds read low 0.99 | locus YCL069W, strain vba3, active compounds read low 0.971 | locus YCR088W, strain abp1, active compounds read low 0.988 | locus YDL005C, strain med2, active compounds read low 0.975 | locus YDL035C, strain GPR1, active compounds read low 1.01 | locus YDL040C, strain nat1, active compounds read low 0.991 | locus YDL074C, strain BRE1, active compounds read low 1 | locus YDL101C, strain DUN1, active compounds read low 1.01 | locus YDL185W, strain tfp1, active compounds read low 1.02 | locus YDL192W, strain arf1, active compounds read low 1.02 | locus YDR001C, strain nth1, active compounds read low 0.984 | locus YDR069C, strain doa4, active compounds read low 0.977 | locus YDR101C, strain arx1, active compounds read low 1.01 | locus YDR137W, strain rgp1, active compounds read low 0.973 | locus YDR159W, strain sac3, active compounds read low 0.975 | locus YDR162C, strain NBP2, active compounds read low 1.02 | locus YDR195W, strain ref2 0.946 | locus YDR297W, strain sur2, active compounds read low 0.993 | locus YDR318W, strain mcm21, active compounds read low 1.01 | locus YDR334W, strain swr1, active compounds read low 0.972 | locus YDR335W, strain msn5, active compounds read low 0.984 | locus YDR388W, active compounds read low 1.01 | locus YDR392W, strain spt3, active compounds read low 0.932 | locus YDR502C, strain sam2, active compounds read low 1.01 | locus YEL003W, strain gim4, active compounds read low 0.991 | locus YEL037C, strain rad23, active compounds read low 0.948 | locus YEL061C, strain CIN8 (second series), active compounds read low 0.975 | locus YEL061C, strain CIN8, active compounds read low 1.01 | locus YER015W, strain faa2, active compounds read low 0.995 | locus YER016W, strain bim1, active compounds read low 0.992 | locus YER110C, active compounds read low 1.01 | locus YER111C, strain swi4, active compounds read low 0.992 | locus YER155C, strain BEM2 (second series), active compounds read low 0.987 | locus YER155C, strain BEM2, active compounds read low 1.01 | locus YER167W, strain BCK2, active compounds read low 1 | locus YFR010W, strain ubp6, active compounds read low 0.964 | locus YGL078C, strain dbp3, active compounds read low 1.02 | locus YGL086W, strain mad1, active compounds read low 0.997 | locus YGL167C, strain pmr1, active compounds read low 0.999 | locus YGL173C, strain kem1, active compounds read low 0.999 | locus YGL227W, strain vid30, active compounds read low 0.992 | locus YGL240W, strain doc1, active compounds read low 0.988 | locus YGL248W, strain PDE1, active compounds read low 1.01 | locus YGL253W, strain hxk2, active compounds read low 0.997 | locus YGR135W, strain pre9, active compounds read low 1.01 | locus YGR252W, strain gcn5, active compounds read low 0.998 | locus YHR013C, strain ard1, active compounds read low 0.968 | locus YHR027C, strain rpn1, active compounds read low 0.982 | locus YHR030C, strain SLT2, active compounds read low 1.01 and 1.06 | locus YHR079C, strain IRE1 (second series), active compounds read low 1.01 | locus YHR079C, strain IRE1, active compounds read low 1.03 | locus YHR094C, strain hxt1, active compounds read low 1.01 | locus YHR129C, strain ARP1, active compounds read low 1.01 | locus YHR142W, strain chs7, active compounds read low 1.01 | locus YHR200W, strain rpn10, active compounds read low 1.01 | locus YIL066C, strain RNR3, active compounds read low 1.01 | locus YIL073C, strain SPO22, active compounds read low 1.03 | locus YIL125W, strain kgd1, active compounds read low 1.01 | locus YIR030C, strain dcg1, active compounds read low 1 | locus YJL092W, strain hpr5, active compounds read low 0.982 | locus YJL095W, strain BCK1 (second series), active compounds read low 1 | locus YJL095W, strain BCK1, active compounds read low 0.997 and 0.966 | locus YJL115W, strain asf1, active compounds read low 0.982 | locus YJL129C, strain trk1, active compounds read low 0.985 | locus YJL134W, strain LCB3, active compounds read low 1 | locus YJL154C, strain vps35, active compounds read low 0.978 | locus YJL164C, strain tpk1, active compounds read low 0.997 | locus YJL166W, strain qcr8, active compounds read low 1.06 | locus YJL168C, strain set2, active compounds read low 1 | locus YJL187C, strain SWE1 (second series), active compounds read low 1 | locus YJL187C, strain SWE1, active compounds read low 0.981 | locus YJR043C, strain POL32, active compounds read low 1.03 | locus YJR066W, strain TOR1, active compounds read low 0.991
